# Results reported in PubChem BioAssay (Tox21).
# Values joined by “and” are separate entries in the source; they are usually repeats but may differ in a detail not shown here. Identical values can stand only once. Inconclusive results are not listed. Entries that show only a call come without a potency. A number with no mark means an inactive call. Active and inactive are the calls of the source. Unless noted, calls follow the shape of the dose curve; as a rule, active = well fitted curve in the direction sought with a large enough effect in the repeat runs; inconclusive = weak or mixed curves; inactive = no such curve, though single readings can be large; an effect the other way counts as inactive or inconclusive.
# What was measured:
# [1] = qHTS assay to identify aromatase inhibitors - cell viability counter screen (AID 743084);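 also: cells stimulated with testosterone during compound exposure; nearly all actives have a fitted effect of over 55% in size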
# [2] = target: Aryl hydrocarbon receptor (Homo sapiens) (UniProt P35869); assay: qHTS assay to identify small molecule that activate the aryl hydrocarbon receptor (AhR) signaling pathway (AID 743085); also: nearly all actives have a fitted effect of over 15% in size; also: potency is read from the fitted curve at half-maximal effect;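 as to activation: HG2L7.5c1 human HepG2 liver cells with stably integrated DRE-driven firefly reporter; series mostly up to about 70 µM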
# Outline: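 AhR agonist activity is inferred from enhanced light output of a DRE-controlled firefly luciferase reporter in HepG2 cells, measured with ONE-Glo following 24 h treatment at 37C.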
# [3] = qHTS assay to identify small molecule that activate the aryl hydrocarbon receptor (AhR) signaling pathway - cell viability counter screen (AID 743086);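 also: HepG2 liver cells carrying the AhR DRE luciferase reporter; series mostly up to about 70 µM; nearly all actives have a fitted effect of over 45% in size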
# Outline: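 Cytotoxicity counter screen: CellTiter-Fluor signal (30 min, 37 C) in 4000 HepG2 cells/well carrying the DRE-luciferase reporter, following 24 h compound exposure at 37 C.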
# [4] = target: Peroxisome proliferator-activated receptor gamma (Homo sapiens) (UniProt P37231); assay: qHTS assay to identify small molecule agonists of the peroxisome proliferator-activated receptor gamma (PPARg) signaling pathway (AID 743094; active = well fitted activation curve with a large enough effect in the signal ratio in the repeat runs, not every such curve was filed as active; the % refers to the signal ratio)
# Outline: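 Reporter activation was scored by fluorescence of cleaved LiveBLAzer B/G substrate (1 h, room temperature) in PPARg-bla HEK293H cells previously treated 17 h at 37C with DMSO-dissolved compounds.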
# [5] = target: Peroxisome proliferator-activated receptor gamma (Homo sapiens) (UniProt P37231); assay: qHTS assay to identify small molecule antagonists of the peroxisome proliferator-activated receptor gamma (PPARg) signaling pathway (AID 743191; calls by dose curve; also: nearly all actives have a fitted effect of over 30% in size; also: potency is read from the fitted curve at half-maximal effect)
# Outline: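 Beta-lactamase reporter under UAS control in HEK293H PPARg-bla cells; compound treatment 17 h at 37C. Read-out: fluorescence intensity after 1 h room-temperature incubation with LiveBLAzer B/G FRET substrate.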
# [6] = qHTS assay to identify small molecule antagonists of the peroxisome proliferator-activated receptor gamma (PPARg) signaling pathway - cell viability counter screen (AID 743194); also: nearly all actives have a fitted effect of over 55% in size
# Outline: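 Viability was measured as CellTiter-Glo luminescence in GeneBLAzer PPARg UAS-bla HEK293H cells. These cells had been exposed 17 h at 37 C to compounds together with rosiglitazone at 50 nM final, with the beta-lactamase readout taken in the same wells.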
# [7] = qHTS assay for small molecule agonists of the antioxidant response element (ARE) signaling pathway (AID 743202; active = well fitted activation curve with a large enough effect in the signal ratio in the repeat runs, not every such curve was filed as active; the % refers to the signal ratio; also: potency is read from the fitted curve at half-maximal effect)
# Outline: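 Beta-lactamase reporter activity, read as fluorescence intensity, reflects ARE/Nrf2 pathway induction in HepG2 cells after 16 h compound exposure at 37 C; substrate loading was 2 h at room temperature.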
# [8] = qHTS assay for small molecule agonists of the antioxidant response element (ARE) signaling pathway - cell viability counter screen (AID 743203; calls by dose curve; also: nearly all actives have a fitted effect of over 55% in size)
# Outline: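 Viability counter screen: stably transfected ARE-bla HepG2 line, 16 hrs compound exposure at 37C/5% CO2, ATP-based CellTiter-Glo luminescence measured in the reporter wells.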
# [9] = qHTS assay for small molecule activators of the heat shock response signaling pathway - cell viability counter screen (AID 743209); also: nearly all actives have a fitted effect of over 50% in size
# Outline: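 Viability of HSE-bla HeLa cells is measured with CellTiter-Glo in the wells already used for the reporter read. Compound exposure lasts 5 h at 37 C, and luminescence is read after 30 min at room temperature.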
# [10] = qHTS assay for small molecule activators of the heat shock response signaling pathway (AID 743210; active = well fitted activation curve with a large enough effect in the signal ratio in the repeat runs, with a control signal flat, not every such curve was filed as active; the % refers to the signal ratio;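 also: HeLa cells with beta-lactamase reporter driven by heat shock elements; series mostly up to about 63 µM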)
# Outline: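 Fluorescence from a cleaved B/G FRET substrate (2.5 h, room temp) reports HSE-driven beta-lactamase in HeLa cells treated 5 h at 37 C with DMSO-dissolved compounds.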
# Chain of Peroxisome proliferator-activated receptor gamma (Homo sapiens) (P37231 whole entry, looked up): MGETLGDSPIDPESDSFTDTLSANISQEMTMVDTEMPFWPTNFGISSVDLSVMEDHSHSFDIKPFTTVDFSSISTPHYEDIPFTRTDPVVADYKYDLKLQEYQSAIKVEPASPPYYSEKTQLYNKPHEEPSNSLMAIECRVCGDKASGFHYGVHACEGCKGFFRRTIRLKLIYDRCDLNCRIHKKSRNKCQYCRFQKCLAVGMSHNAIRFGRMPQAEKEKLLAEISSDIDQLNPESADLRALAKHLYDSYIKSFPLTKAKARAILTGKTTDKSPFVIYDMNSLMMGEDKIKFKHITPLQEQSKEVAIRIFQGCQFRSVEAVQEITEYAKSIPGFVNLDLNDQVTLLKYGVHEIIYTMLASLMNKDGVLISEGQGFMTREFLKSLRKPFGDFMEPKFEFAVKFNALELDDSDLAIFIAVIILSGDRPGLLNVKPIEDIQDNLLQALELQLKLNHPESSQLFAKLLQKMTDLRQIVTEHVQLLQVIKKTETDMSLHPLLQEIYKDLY
# Chain of Aryl hydrocarbon receptor (Homo sapiens) (P35869 whole entry, looked up): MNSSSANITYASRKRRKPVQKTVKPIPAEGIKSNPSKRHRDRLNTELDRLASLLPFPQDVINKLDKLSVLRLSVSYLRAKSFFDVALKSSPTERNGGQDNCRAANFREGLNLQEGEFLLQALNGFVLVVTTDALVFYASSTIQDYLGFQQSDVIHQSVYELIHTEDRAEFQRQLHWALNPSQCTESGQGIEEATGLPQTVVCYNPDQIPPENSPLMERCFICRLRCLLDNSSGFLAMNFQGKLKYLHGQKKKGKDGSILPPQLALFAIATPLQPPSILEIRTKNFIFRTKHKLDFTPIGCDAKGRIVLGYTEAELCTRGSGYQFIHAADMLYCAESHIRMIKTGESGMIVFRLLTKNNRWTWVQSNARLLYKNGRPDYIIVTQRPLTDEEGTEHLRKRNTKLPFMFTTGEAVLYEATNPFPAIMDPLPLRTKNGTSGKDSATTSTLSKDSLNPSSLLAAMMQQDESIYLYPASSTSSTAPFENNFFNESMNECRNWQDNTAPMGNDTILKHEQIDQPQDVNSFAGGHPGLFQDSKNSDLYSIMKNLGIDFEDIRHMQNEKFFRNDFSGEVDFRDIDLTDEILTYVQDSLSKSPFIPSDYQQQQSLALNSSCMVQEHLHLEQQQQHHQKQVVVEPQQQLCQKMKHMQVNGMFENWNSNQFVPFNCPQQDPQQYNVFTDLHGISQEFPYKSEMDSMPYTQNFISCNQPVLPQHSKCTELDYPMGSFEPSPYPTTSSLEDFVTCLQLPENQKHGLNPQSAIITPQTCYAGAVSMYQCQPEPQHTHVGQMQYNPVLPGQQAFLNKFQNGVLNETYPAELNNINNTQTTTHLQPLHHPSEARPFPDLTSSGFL
SMILES,outcome [1],Potency [2],outcome [3],outcome [4],Potency [5],outcome [6],Potency [7],outcome [8],outcome [9],outcome [10]
Cc1ccccc1O,inactive,inactive,inactive,inactive,inactive,inactive,inactive,inactive,inactive,inactive
Nc1ccc(Oc2ccc(N)cc2)cc1,inactive,11 µM (active),inactive,inactive,inactive,inactive,inactive,inactive,inactive,inactive
CC(C)=C[C@@H]1[C@@H](C(=O)OCc2coc(Cc3ccccc3)c2)C1(C)C,inactive,inactive,inactive,inactive,inactive,inactive,inactive,inactive,inactive,inactive
c1ccc2c(c1)Oc1ccccc1O2,inactive,inactive,inactive,–,–,inactive,inactive,inactive,inactive,inactive
NCC(O)c1ccc(O)cc1 (stereo not given),inactive,inactive,inactive,inactive,–,inactive,inactive,inactive,inactive,–
Nc1ccc(Br)cc1,inactive,61 µM (active) and 21.7 µM (active),inactive,inactive,–,inactive,inactive,inactive,inactive,inactive
CCC(C)(CC)c1cc(NC(=O)c2c(OC)cccc2OC)on1,inactive,61.3 µM (active),inactive,inactive,–,inactive,–,inactive,inactive,–
O=C(NC(=O)c1c(F)cccc1F)Nc1cc(Cl)c(OC(F)(F)C(F)C(F)(F)F)cc1Cl (stereo not given),inactive,inactive,inactive,inactive,–,inactive,–,inactive,inactive,inactive
CC(C)(C)OOC(C)(C)C,inactive,inactive,inactive,inactive,–,inactive,inactive,inactive,inactive,–
c1ccc2c(c1)oc1ccccc12,–,–,inactive,–,–,inactive,inactive,inactive,inactive,–
CC(C)(C)C(O)(CCc1ccc(Cl)cc1)Cn1cncn1 (stereo not given),inactive,inactive,inactive,–,inactive,inactive,–,inactive,inactive,–
CCc1cccc(C)c1N(C(=O)CCl)C(C)COC (stereo not given),inactive,inactive,inactive,–,21.9 µM (active),inactive,8.14 µM (active) and 19.3 µM (active),inactive,inactive,inactive
CC(C)OC(=O)Nc1cccc(Cl)c1,inactive,inactive,inactive,inactive,–,inactive,inactive,inactive,inactive,inactive
C#CC(C)(C)NC(=O)c1cc(Cl)cc(Cl)c1,inactive,inactive,inactive,–,–,inactive,inactive,inactive,inactive,inactive
O=S(=O)(c1ccc(Cl)cc1)c1cc(Cl)c(Cl)cc1Cl,inactive,inactive,inactive,inactive,–,inactive,inactive,inactive,inactive,–
CCOC(=O)c1ccccc1C(=O)OCC,inactive,–,inactive,inactive,inactive,inactive,inactive,inactive,inactive,inactive
Cc1cccc([N+](=O)[O-])c1,inactive,–,inactive,inactive,inactive,inactive,inactive,inactive,inactive,inactive
Cn1cc(-c2ccccc2)c(=O)c(-c2cccc(C(F)(F)F)c2)c1,–,inactive,inactive,inactive,inactive,inactive,inactive,inactive,inactive,inactive
CCCCN(CCCC)SN(C)C(=O)Oc1cccc2c1OC(C)(C)C2,inactive,inactive,inactive,inactive,–,–,inactive,inactive,inactive,–
CC(C)(Cl)Cl,inactive,inactive,inactive,inactive,inactive,inactive,–,inactive,inactive,–

SMILES,outcome [1],Potency [2],outcome [3],outcome [4],Potency [5],outcome [6],Potency [7],outcome [8],outcome [9],outcome [10]
CCNc1nc(NC(C)(C)C)nc(SC)n1,inactive,1.52 µM (active),inactive,inactive,inactive,inactive,–,inactive,inactive,inactive
C=CC(N)=O,inactive,inactive,inactive,–,–,inactive,inactive,inactive,inactive,inactive
CCCC1COC(Cn2cncn2)(c2ccc(Cl)cc2Cl)O1 (stereo not given),inactive,34.4 µM (active),inactive,inactive,inactive,inactive,–,inactive,inactive,inactive
[N-]=[N+]=[N-],inactive,–,inactive,inactive,inactive,inactive,–,inactive,inactive,–
Nc1c(Cl)c(Cl)nc(C(=O)O)c1Cl,inactive,34 µM (active),inactive,inactive,inactive,inactive,inactive,inactive,inactive,inactive
CON(C)C(=O)Nc1ccc(Cl)c(Cl)c1,inactive,21.8 µM (active) and 27.3 µM (active),inactive,inactive,–,inactive,inactive,inactive,inactive,inactive
O=NN1CCCCCCC1,inactive,inactive,inactive,inactive,inactive,inactive,inactive,inactive,inactive,inactive
Cc1ccc(N)cc1Cl,inactive,–,inactive,inactive,inactive,inactive,inactive,inactive,inactive,inactive
C=CCO,inactive,inactive,inactive,–,–,inactive,inactive,inactive,inactive,–
COC(=O)NC(=S)Nc1ccccc1NC(=S)NC(=O)OC,inactive,–,inactive,inactive,inactive,inactive,–,inactive,inactive,inactive
O=c1[nH]c2ccccc2c(=O)o1,inactive,inactive,inactive,inactive,–,inactive,inactive,inactive,inactive,inactive
Clc1ccccc1Cl,inactive,inactive,inactive,inactive,–,inactive,inactive,inactive,inactive,–
OCCN(CCO)CCO,–,–,inactive,–,–,inactive,inactive,inactive,inactive,–
C[C@]12CC[C@H]3[C@@H](CC[C@@]45O[C@@H]4C(O)=C(C#N)C[C@]35C)[C@@H]1CC[C@@H]2O,inactive,inactive,inactive,–,–,inactive,30.6 µM (active) and 23.7 µM (active),inactive,inactive,–
CN1C(=O)CN=C(c2ccccc2)c2cc(Cl)ccc21,inactive,–,inactive,–,–,inactive,inactive,inactive,inactive,inactive
CN(C)[C@@H]1C(=O)C(C(N)=O)=C(O)[C@@]2(O)C(=O)C3=C(O)c4c(O)cccc4[C@@](C)(O)[C@H]3C[C@@H]12,inactive,inactive,inactive,inactive,–,inactive,–,inactive,inactive,–
CC(NC(C)(C)C)C(=O)c1cccc(Cl)c1 (stereo not given),inactive,inactive,inactive,–,–,inactive,inactive,inactive,inactive,–
CC(Oc1ccc(Cl)cc1Cl)C(=O)O (stereo not given),inactive,inactive,inactive,inactive,inactive,inactive,inactive,inactive,inactive,inactive
CNC(=O)Oc1ccccc1OC(C)C,inactive,inactive,inactive,inactive,–,inactive,inactive,inactive,inactive,inactive
COc1ccc2c3c1O[C@H]1[C@@H](O)C=C[C@H]4[C@@H](C2)N(C)CC[C@@]341,inactive,inactive,inactive,inactive,–,inactive,26.9 µM (active),inactive,inactive,inactive
